The record followed here is article PMC8384837, “Expanding the binding specificity for RNA recognition by a PUF domain”.

Holding throughout (experiment): yeast three-hybrid, YBZ-1, SC-Leu-His + 0.5 mM 3-AT, 4 days
What all share (conditions): tags: N-Gal4 AD-HA kept; label: inside an RPR1-promoter hybrid RNA with tandem MS2 sites; ssRNA

In assay [1] the target is PUM1 PUF domain R8-RRN (Homo sapiens, UniProt Q14671 828-1176, N1122R;Y1123R;Q1126N). The procedure, abridged: (§1)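 Each repeat of the Pumilio-1 PUF domain was randomized at its three base-contacting residues, and these libraries were co-expressed from a centromeric plasmid with matching RNA elements in strain YBZ-1. After four days on SC-Leu (input) or SC-Leu-His + 0.5 mM 3-AT (selection), the repeat regions were PCR-amplified and Illumina-sequenced. The interaction score compares variant frequency between input and selection as a log change, computed in log2 with a pseudocount of 1 for absent variants.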
Chain of PUM1 PUF domain R8-RRN (Q14671 828-1176 N1122R/Y1123R/Q1126N): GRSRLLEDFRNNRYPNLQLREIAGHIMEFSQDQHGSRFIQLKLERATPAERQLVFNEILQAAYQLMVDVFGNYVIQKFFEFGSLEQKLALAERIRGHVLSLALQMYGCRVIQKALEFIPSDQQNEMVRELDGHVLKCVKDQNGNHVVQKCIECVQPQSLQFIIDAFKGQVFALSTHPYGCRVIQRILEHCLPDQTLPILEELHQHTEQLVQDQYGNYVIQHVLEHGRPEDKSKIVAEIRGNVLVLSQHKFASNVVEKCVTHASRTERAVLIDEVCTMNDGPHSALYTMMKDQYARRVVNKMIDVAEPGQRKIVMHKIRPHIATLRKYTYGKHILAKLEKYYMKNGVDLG

The target in assay [2] is PUM1 PUF domain R5-VHL (Homo sapiens, UniProt Q14671 828-1176, C1007V;R1008H;Q1011L). A digest of the protocol: as §1
Chain of PUM1 PUF domain R5-VHL (Q14671 828-1176 C1007V/R1008H/Q1011L): as the sequence (Q14671 828-1176 N1122R/Y1123R/Q1126N) above, with C180V, R181H, Q184L, R295N, R296Y, N299Q counted along it
Assay [3] addresses PUM1 PUF domain R5-GFM (Homo sapiens, UniProt Q14671 828-1176, C1007G;R1008F;Q1011M). A digest of the protocol: as §1
Assay [4] has as its target PUM1 PUF domain R3-FRW (Homo sapiens, UniProt Q14671 828-1176, C935F;Q939W). The procedure, abridged: as §1
Assay [5] deals with PUM1 PUF domain R1-KSL (Homo sapiens, UniProt Q14671 828-1176, S863K;R864S;Q867L). The procedure, abridged: as §1
Chain of PUM1 PUF domain R1-KSL (Q14671 828-1176 S863K/R864S/Q867L): as the sequence (Q14671 828-1176 N1122R/Y1123R/Q1126N) above, with S36K, R37S, Q40L, R295N, R296Y, N299Q counted along it
The target in assay [6] is PUM1 PUF domain R3-QPS (Homo sapiens, UniProt Q14671 828-1176, C935Q;R936P;Q939S). A digest of the protocol: as §1
Chain of PUM1 PUF domain R3-QPS (Q14671 828-1176 C935Q/R936P/Q939S): as the sequence (Q14671 828-1176 N1122R/Y1123R/Q1126N) above, with C108Q, R109P, Q112S, R295N, R296Y, N299Q counted along it
Assay [7] deals with PUM1 PUF domain R4-GNV (Homo sapiens, UniProt Q14671 828-1176, N971G;H972N;Q975V). A digest of the protocol: as §1
Chain of PUM1 PUF domain R4-GNV (Q14671 828-1176 N971G/H972N/Q975V): as the sequence (Q14671 828-1176 N1122R/Y1123R/Q1126N) above, with N144G, H145N, Q148V, R295N, R296Y, N299Q counted along it
Assay [8] has as its target PUM1 PUF domain R4-QGG (Homo sapiens, UniProt Q14671 828-1176, N971Q;H972G;Q975G). The procedure, abridged:
as §1

Chain of PUM1 PUF domain R5-GFM (Q14671 828-1176 C1007G/R1008F/Q1011M): as the sequence (Q14671 828-1176 N1122R/Y1123R/Q1126N) above, with C180G, R181F, Q184M, R295N, R296Y, N299Q counted along it
Chain of PUM1 PUF domain R4-QGG (Q14671 828-1176 N971Q/H972G/Q975G): as the sequence (Q14671 828-1176 N1122R/Y1123R/Q1126N) above, with N144Q, H145G, Q148G, R295N, R296Y, N299Q counted along it
Chain of PUM1 PUF domain R3-FRW (Q14671 828-1176 C935F/Q939W): as the sequence (Q14671 828-1176 N1122R/Y1123R/Q1126N) above, with C108F, Q112W, R295N, R296Y, N299Q counted along it

As to “GGCUAGAACUAGUGGAUCCCCCGGCGCCCGGCGGCUCGAGCCCGGGUAAGUGUAAAUAGUCUGCAUGCCGCCGGGCGCCAUGCCUGCAGGUCGACUCUAGAAAACAUG”, the binding signal in assay [1] was 2.81 log2 enrichment (interaction score); in assay [2], 2.67 log2 enrichment (interaction score); in assay [3] it was 2.5 log2 enrichment (interaction score).

For “GGCUAGAACUAGUGGAUCCCCCGGCGCCCGGCGGCUCGAGCCCGGGUAAGUGUAAGUAGUCUGCAUGCCGCCGGGCGCCAUGCCUGCAGGUCGACUCUAGAAAACAUG”, in assay [4], the binding signal was 4.16 log2 enrichment (interaction score).

Take “GGCUAGAACUAGUGGAUCCCCCGGCGCCCGGCGGCUCGAGCCCGGGUAAGUGUAAAUCGUCUGCAUGCCGCCGGGCGCCAUGCCUGCAGGUCGACUCUAGAAAACAUG”: the binding signal in assay [5] was 2.8 log2 enrichment (interaction score). In the case of “GGCUAGAACUAGUGGAUCCCCCGGCGCCCGGCGGCUCGAGCCCGGGUAAGUGUAAUUAGUCUGCAUGCCGCCGGGCGCCAUGCCUGCAGGUCGACUCUAGAAAACAUG”, the binding signal in assay [6] was 3.41 log2 enrichment (interaction score). For “GGCUAGAACUAGUGGAUCCCCCGGCGCCCGGCGGCUCGAGCCCGGGUAAGUGUAUAUAGUCUGCAUGCCGCCGGGCGCCAUGCCUGCAGGUCGACUCUAGAAAACAUG”, the binding signal in assay [7] was 2.92 log2 enrichment (interaction score); in assay [8], 2.98 log2 enrichment (interaction score). Take “GGCUAGAACUAGUGGAUCCCCCGGCGCCCGGCGGCUCGAGCCCGGGUAAGUGUACAUAGUCUGCAUGCCGCCGGGCGCCAUGCCUGCAGGUCGACUCUAGAAAACAUG”: the binding signal in assay [7] was 1.41 log2 enrichment (interaction score); in assay [8], 1.65 log2 enrichment (interaction score). On to “GGCUAGAACUAGUGGAUCCCCCGGCGCCCGGCGGCUCGAGCCCGGGUAAGUGUGAAUAGUCUGCAUGCCGCCGGGCGCCAUGCCUGCAGGUCGACUCUAGAAAACAUG”, for which the binding signal in assay [3] was 2.5 log2 enrichment (interaction score).
